46 compounds from PubChem BioAssay AID1259418 (Broad Institute, 2018) can be followed below.

The campaign covered roughly 3,400 compounds. About 840 (25%) were called active. Another 11% or so got no clear call; they are omitted. Not all results are given here. Potency and affinity values are given separately. Unmarked numbers belong to inactive results.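 The calls were made as follows: active = fitted half-maximal concentration of signal decrease at or below twice the sample's top tested concentration; inconclusive = flat curve between -70 and -30 percent, or poor fit; inactive = flat within 30 percent, signal rise, or potency above limit.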

This assay in a line: inhibitors of Toxoplasma growth in IFN-γ-primed HeLa – cell-based, ME49Luc, luciferase, 72 h, dose response (AID 1259418). The conditions noted are these: T. gondii ME49Luc in IFN-y HeLa, hits give low values, -100% = high-dose IFN-γ control wells; at 19.5 µM unless noted.
For the compound `CCCC(=O)Nc1ccc(-c2nc(-c3ccccc3)co2)cc1`, the max activity was 72.8% [at 10 µM].
To `O=C(NCCc1csc(-c2ccccc2)n1)C1CCN(S(=O)(=O)c2cccc(F)c2)CC1` belongs 8.1% [at 5 µM]; to `O=C(NCCc1csc(-c2ccccc2)n1)C1CCN(S(=O)(=O)c2cccs2)CC1`, 11.2% [at 0.16 µM].
The value for `Cc1ccc(S(=O)(=O)N2CCC(C(=O)NCCc3csc(-c4ccccc4)n3)CC2)cc1` was 5.41% [at 5 µM]; that for `Cc1nc(CCNC(=O)C2CCN(S(=O)(=O)c3ccc(CC(C)C)cc3)CC2)cs1` was -7.19% [at 1.35 µM].
To `CCOc1ccc(S(=O)(=O)N2CCC(C(=O)NCCc3csc(-c4ccccc4)n3)CC2)cc1` belongs 21.5% [at 5 µM]; to `Cc1nc(CCNC(=O)C2CCN(S(=O)(=O)c3ccc(Cl)cc3)CC2)cs1`, -9.1% [at 0.35 µM].
For `Cc1cc(C)cc(S(=O)(=O)N2CCC(C(=O)NCCc3csc(-c4ccccc4)n3)CC2)c1`, the max activity was 16.8% [at 10 µM].
The value for `O=C(NCCc1csc(-c2ccccc2)n1)C1CCN(S(=O)(=O)c2ccccc2)CC1` was 11.6% [at 10 µM].
With `COC(=O)c1sccc1S(=O)(=O)N[C@@H]1CC[C@@H](N)C1`, the max activity is 17.5%.
The value for `CCc1c(C)sc2c1CCN(Cc1nc(-c3cccc(Cl)c3)oc1C)C2c1ccccc1` (stereo unspecified) was 7.75% [at 0.68 µM].
To `COc1cccc(-c2nc3c(s2)CN(S(=O)(=O)c2ccc(CC(C)C)cc2)CC3)c1` belongs 8.23% [at 2.6 µM].
The value for `CCc1ccccc1Nc1nc(-c2ccc(OC)cc2)nc2ccccc12` was -9.45% [at 0.16 µM].
`COc1ccccc1-c1nc(Cn2nnc(-c3nc(-c4ccccc4)no3)c2C)c(C)o1`: the max activity is -9.24% [at 1.35 µM].
Regarding `Cc1cccc(C2=NC3(CCN(Cc4ccccc4C)CC3)NC2=O)c1`, the max activity was 12% [at 0.16 µM].
The value for `O=C(Cc1ccc(F)cc1)Nc1ccc(-c2nc(-c3ccccc3)co2)cc1` was 4.13% [at 5 µM].
The value for `COc1ccc(-c2nc(Nc3ccc(C)cc3Cl)c3ccccc3n2)cc1` was -11.8% [at 2.6 µM]; that for `NC(=O)C1(N2CCCCC2)CCN(c2ncc(NC(=O)c3ccccc3F)cc2C(=O)O)CC1` was 15.7% [at 2.6 µM].
The value for `CCCc1ccc(S(=O)(=O)N2CCc3nc(-c4cccc(OC)c4)sc3C2)cc1` was -6.99% [at 2.6 µM]; that for `COc1cc(OC)cc(C(=O)N2CCC3(CC2)Nc2ccc(C)c(C)c2-n2cccc23)c1` was -13.1% [at 0.35 µM].
For the compound `O=C(NCCc1csc(-c2ccccc2)n1)C1CCN(C(=O)Cc2ccc(Cl)cc2)CC1`, the max activity is 8.14%.
To `COc1cccc(CC(=O)N2CCC(C(=O)NCCc3csc(-c4ccccc4)n3)CC2)c1` belongs 8.89% [at 10 µM].
The value for `COc1ccc(-c2nc3c([nH]2)c(=O)n(C)c(=O)n3C)cc1OC` was 40.8% [at 0.35 µM]; that for `Cc1ccc(CCNC(=O)CCC2Nc3c4ccccc4nc(=S)n3C2=O)cc1` (stereo unspecified) was 13.4% [at 10 µM].
To `COc1cccc(S(=O)(=O)N2CC[C@@H]3[C@H](CO)Nc4ccc(C5=CCCCC5)cc4[C@@H]32)c1` belongs 8.73% [at 10 µM]; to `CN(C)CC(=O)N1C[C@@H]2N[C@H](C1)C2c1ccc(C2=CCCCC2)cc1` (stereo partly specified), 18.8% [at 9 µM].
Turning to `Cc1nc(CCNC(=O)[C@H]2CCCN2S(=O)(=O)c2cccs2)cs1`, the max activity was 7.39% [at 0.16 µM].
The value for `O=C(NCCCN1CCC(N2CCCCC2)CC1)c1nnc2ccc(-c3ccccc3)nn12` was 16.2% [at 0.16 µM]; that for `Cc1cccc(C(=O)N2CCC3(CC2)Nc2ccc(C)c(C)c2-n2cccc23)c1` was 11.2% [at 0.68 µM]; that for `Cc1oc(-c2ccccc2)nc1Cn1nnc(-c2nc(-c3ccc4c(c3)OCO4)no2)c1C` was 8.48% [at 10 µM].
Take `O=S(=O)(Cc1ccccc1)N1CC2CN(Cc3cccc(Cl)c3)CC2C1` (stereo unspecified): the max activity was 9.94%.
For `COc1cccc(CN2CCc3nc(SCc4nc(-c5ccccc5)oc4C)[nH]c(=O)c3C2)c1`, the max activity was 24.2% [at 2.6 µM].
To `COc1ccc(-c2nc(NCC3CCN(Cc4cccc(Cl)c4)CC3)c3ccccc3n2)cc1` belongs -31.6% [at 10 µM]; to `COc1ccc(-c2nc(NCC3CCN(Cc4cccc(C)c4)CC3)c3ccccc3n2)cc1`, -18.6% [at 2.6 µM]; to `COCCC(=O)c1cc2c(s1)CCN2Cc1cccnc1`, 26.4%.
To `COc1cccc(CNC(=O)N2CCc3nc(-c4ccccc4)sc3C2)c1` belongs -15% [at 5 µM]; to `Cc1ccccc1S(=O)(=O)N1CCCCN2[C@H](CO)[C@H](c3ccc(C#CCN(C)C)cc3)[C@H]2C1`, 23.7%; to `Cc1ccccc1S(=O)(=O)N1CCCCN2[C@H](CO)[C@H](c3ccc(C#CCN(C)C)cc3)[C@@H]2C1`, -17.9%.
Turning to `Cc1cccc(N2CCN(c3nc(-c4ccc(Cl)cc4)nc4ccccc34)CC2)c1C`, the max activity is 10.6%.
The value for `c1cc(-c2nccn2CCn2ccnc2)ccn1` was 11.4%; that for `COc1cccc(CNc2nc(-c3ccc(Cl)cc3)nc3ccccc23)c1` was -22% [at 1.35 µM].
To `O=S(=O)(c1cccc(F)c1)N1CC[C@@H]2[C@H]1c1cc(Br)ccc1N[C@@H]2CO` belongs 35.2% [at 10 µM]; to `OC[C@@H]1Nc2ccc(-c3cccc(F)c3)cc2[C@H]2[C@@H]1CCN2Cc1ccc(F)cc1`, 42.2% [at 10 µM].
The value for `Cc1ccc(-c2csc(-c3cccn3CC(=O)N3CCC4(CC3)OCCO4)n2)cc1` was 11.8% [at 5 µM]; that for `Cc1oc(-c2ccccc2)nc1Cn1nnc(-c2nc(-c3ccc(F)c(Cl)c3)no2)c1C` was -12.6% [at 1.35 µM]; that for `O=C(COc1ccccc1)N1CCC2(CC1)Nc1cc(F)ccc1-n1cccc12` was 10.6% [at 5 µM].
